Bioassay records: PubChem BioAssay, several laboratories
Platelet DG rel: platelet dense granule release activity. human platelet-rich plasma, SFLLRN dense granule ATP release, luminescence. inhibition, %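 (compounds screened at 7.5 µM in platelet-rich plasma)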. 0.22% of 300,000 active. AID 1663;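 active = mean replicate score, as percent of positive control, at or above 50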
VLA-4 inh: inhibition in a human VLA-4 binding assay | VLA-4 expressing cells, ligand binding flow cytometry | 0.2% of 330,000 active | inhibition, % (about 7 µM as worked out from the volumes in the protocol) | P13612; in the data active = inhibition above about 50%
CHT allo act: human CHT allosteric activation. Q9GZV3. CHT-expressing cells, membrane potential dye, choline EC20; hits give high values; LV-AA mutant CHT in HEK293 cells. B-score at 10 µM. 0.49% of 310,000 active. AID 488977;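 active = initial fluorescence not abnormally high and integrated response B-score, plate-corrected, over 3 SD above library mean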
Target sequence (Q9GZV3 whole entry, looked up): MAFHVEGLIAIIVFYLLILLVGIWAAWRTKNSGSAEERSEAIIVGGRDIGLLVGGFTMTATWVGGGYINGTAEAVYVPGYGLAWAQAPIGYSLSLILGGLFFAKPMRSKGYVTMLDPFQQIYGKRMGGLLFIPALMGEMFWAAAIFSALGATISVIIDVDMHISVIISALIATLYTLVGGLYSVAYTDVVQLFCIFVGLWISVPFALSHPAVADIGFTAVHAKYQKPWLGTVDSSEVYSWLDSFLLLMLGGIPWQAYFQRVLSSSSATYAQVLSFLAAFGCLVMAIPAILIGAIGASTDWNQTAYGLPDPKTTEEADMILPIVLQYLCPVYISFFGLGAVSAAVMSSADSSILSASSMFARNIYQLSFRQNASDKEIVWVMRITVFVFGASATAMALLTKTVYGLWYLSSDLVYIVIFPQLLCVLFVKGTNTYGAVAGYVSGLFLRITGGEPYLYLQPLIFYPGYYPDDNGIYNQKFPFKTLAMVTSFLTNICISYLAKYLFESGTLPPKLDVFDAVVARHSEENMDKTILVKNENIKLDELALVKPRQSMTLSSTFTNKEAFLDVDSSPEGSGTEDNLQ
CHT block: inhibitors of human choline transporter CHT; B-score at 10 µM; 0.86% of 310,000 active; CHT-expressing cells, membrane potential dye, choline response; hits give low values;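 active = B-score over 3 SD under the library average, and starting fluorescence ratio not unusually high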;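 also: choline stimulus applied at its EC90 after an EC20 pre-addition; B-score computed on integrated fluorescence ratio after choline addition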
AI-2 QS mod: Vibrio harveyi AI-2 quorum sensing modulation. Vibrio harveyi JMH597 AI-2 luminescence/OD600 ratio, 9 h; hits give low values; strain lacks LuxN and CqsS sensors; 0 = neutral-control median. activity change, % at 7.5 µM. 0.4% of 300,000 active; in the data active = activity change below about -75%, passing the limit was not always enough;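 also: luminescence divided by OD600 gain over 9 h not by final OD600 alone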
HIF activator: HIF pathway transcriptional activation. activation, % at 7.5 µM (by protocol). 0.32% of 300,000 active. U2OS HRE-luciferase reporter, luminescence; normalized: DMSO 0%, desferrioxamine 100%;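 active = mean activation of at least 10% of the iron chelator positive control signal, with at least half of replicates also reaching 10%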
CHT activ conf: human CHT activation, confirmatory screen. shares compounds with CHT allo act. 91% of 2,500 active. activation, % at 10 µM. CHT-expressing cells, membrane potential dye fluorescence (FDSS); % of choline EC20–EC90 response window; HEK293 expressing CHT LV-AA mutant; choline added at its EC20;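 active = primary screen active, with duplicate mean activation above negative control mean plus 3 SD, cut at about 11% in these data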
HEK293 MP dye: counter-screen for CHT activators: effect in parental HEK293 cells; shares compounds with CHT allo act; membrane potential dye fluorescence (FDSS); measured after EC20 choline addition; ratio readout change at 10 µM, hits read low; 62% of 2,500 active; AID 623908;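 active = duplicate-averaged ratio beyond 3 SD from buffer wells, up or down, though filed actives are nearly all decreases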
* = called active by the depositor. An excerpt weighted towards active compounds, which were near 2.2% of everything screened.

Results for Brc1cnc(N2CCCC2)nc1N1CCOCC1 ?
Platelet DG rel: 1; VLA-4 inh: 0; CHT allo act: inactive; CHT block: inactive; AI-2 QS mod: 5; HIF activator: -1; CHT activ conf: 16*; HEK293 MP dye: -20*

What do the screens show for `O=C(c1cc(F)ccc1F)C1CCCN(Cc2cccn2-c2ccccn2)C1` (stereo not drawn)?
Platelet DG rel: 0; VLA-4 inh: 3; CHT allo act: 13*; CHT block: inactive; AI-2 QS mod: 15; HIF activator: 1; CHT activ conf: 42*; HEK293 MP dye: inactive

How did COc1ccc(NC(=O)CCOc2ccccc2C)cc1S(=O)(=O)N1CCCCC1 do in these assays?
Platelet DG rel: 1; VLA-4 inh: 2; CHT allo act: inactive; CHT block: inactive; AI-2 QS mod: 10; HIF activator: -2

What do the screens show for `CCCCn1c(CN(C)Cc2ccccc2)nc2c1c(=O)n(C)c(=O)n2C`?
Platelet DG rel: -1; VLA-4 inh: 4; CHT allo act: 6.6*; CHT block: inactive; AI-2 QS mod: 17; HIF activator: -1; CHT activ conf: 0; HEK293 MP dye: inactive

Results for CCCc1cnc(NCCNCC(O)COc2ccc(Cl)c(Cl)c2)nc1 (stereo not drawn) ?
Platelet DG rel: 4; VLA-4 inh: 2; CHT allo act: inactive; CHT block: inactive; AI-2 QS mod: 3; HIF activator: 0

Results for COc1cccc(CNC(=O)COC(=O)CCCNC(=O)c2ccc(Cl)cc2)c1 ?
Platelet DG rel: 1; VLA-4 inh: 1; CHT allo act: inactive; CHT block: inactive; AI-2 QS mod: 9; HIF activator: 0

How did Cc1cc(C)nc(NC(N)=NC(C)c2ccccc2)n1 (stereo not drawn) do in these assays?
Platelet DG rel: 0; VLA-4 inh: 6; CHT allo act: 6.3*; CHT block: inactive; AI-2 QS mod: 5; HIF activator: 0; CHT activ conf: 45*; HEK293 MP dye: -34*

Results for C=C(C)CSc1nc2sc3c(c2c(=O)n1C1CCCCC1)CCN(C)C3 ?
Platelet DG rel: 7; VLA-4 inh: -12; CHT allo act: 6.8*; CHT block: inactive; AI-2 QS mod: 15; HIF activator: 0; CHT activ conf: 39*; HEK293 MP dye: -48*

Results for O=C(O)c1ccc2nc(-c3ccccc3)c(-c3ccccc3)nc2c1 ?
Platelet DG rel: 5; VLA-4 inh: 0; CHT allo act: inactive; CHT block: inactive; AI-2 QS mod: 29; HIF activator: 3

How did CCOc1ncccc1C(=O)N1CCN(c2cc(Cl)ccc2C)CC1 do in these assays?
Platelet DG rel: -9; VLA-4 inh: 17; CHT allo act: 14*; CHT block: inactive; AI-2 QS mod: 19; HIF activator: 0; CHT activ conf: 45*; HEK293 MP dye: inactive

How did O=C(c1ccc2nc(N3CCOCC3)sc2c1)N1CCC(Cc2ccccc2)CC1 do in these assays?
Platelet DG rel: 7; VLA-4 inh: -3; CHT allo act: inactive; CHT block: inactive; AI-2 QS mod: 9; HIF activator: 0

What do the screens show for `O=C(COC(=O)c1c2c(nc3ccccc13)CCCCC2)NCc1ccc2c(c1)OCO2`?
Platelet DG rel: -3; VLA-4 inh: -1; CHT allo act: 8.7*; CHT block: inactive; AI-2 QS mod: 22; HIF activator: 1; CHT activ conf: 36*; HEK293 MP dye: inactive

What do the screens show for `CCN(C(=O)COc1cccc2cccnc12)C1CCS(=O)(=O)C1` (stereo not drawn)?
Platelet DG rel: 1; VLA-4 inh: -1; CHT allo act: inactive; CHT block: inactive; AI-2 QS mod: 8; HIF activator: 0; CHT activ conf: 52*; HEK293 MP dye: -38*

How did COc1ccc(NC(=O)CSc2n[nH]c(CNc3cccc(C)c3)n2)cc1 do in these assays?
Platelet DG rel: -7; VLA-4 inh: 6; CHT allo act: inactive; CHT block: inactive; AI-2 QS mod: 11; HIF activator: -1

How did Cn1c(=O)c(=O)n(C)c2cc([N+](=O)[O-])c(N3CCOCC3)cc21 do in these assays?
Platelet DG rel: 16; VLA-4 inh: -7; CHT allo act: 6.5*; CHT block: inactive; AI-2 QS mod: 27; HIF activator: 0; CHT activ conf: 66*; HEK293 MP dye: -61*

What do the screens show for `COc1ccc(C(=O)C(CCCCC(CN(C)C)C(=O)c2ccc(OC)cc2)CN(C)C)cc1` (stereo not drawn)?
Platelet DG rel: -5; VLA-4 inh: 1; CHT allo act: inactive; CHT block: inactive; AI-2 QS mod: -6; HIF activator: 0; CHT activ conf: 15*; HEK293 MP dye: -27*

Results for C=CCNc1nc2ccccc2nc1NS(=O)(=O)c1ccc(F)cc1 ?
Platelet DG rel: 2; VLA-4 inh: 0; CHT allo act: inactive; CHT block: inactive; AI-2 QS mod: 2; HIF activator: 1

What do the screens show for `CN1CCN(c2ccc(S(=O)(=O)N3CCCCC3)cc2NC(=O)c2ccc(C#N)cc2)CC1`?
Platelet DG rel: -22; VLA-4 inh: -4; CHT allo act: inactive; CHT block: inactive; AI-2 QS mod: 20; HIF activator: -41; CHT activ conf: 2; HEK293 MP dye: inactive

What do the screens show for `CC1CCN(C(=O)C2CCCN(c3ncnc4c3nc3n4CCCCC3)C2)CC1` (stereo not drawn)?
Platelet DG rel: 14; VLA-4 inh: -1; CHT allo act: inactive; CHT block: inactive; AI-2 QS mod: 25

Results for O=C(O)CCNc1cc(N2CCN(C(=O)c3ccco3)CC2)c2noc3c2c1C(=O)c1ccccc1-3 ?
Platelet DG rel: -3; VLA-4 inh: -9; CHT allo act: inactive; CHT block: inactive; AI-2 QS mod: -22; HIF activator: -1

What do the screens show for `CC(C(=O)Nc1cccc([N+](=O)[O-])c1)N1C(=O)NC2(CCCC2)C1=O` (stereo not drawn)?
Platelet DG rel: 7; VLA-4 inh: 8; CHT allo act: inactive; CHT block: inactive; AI-2 QS mod: 7; HIF activator: -1

What do the screens show for `O=C(NC(=S)Nc1ccccc1Cl)c1cncc(Br)c1`?
Platelet DG rel: -4; VLA-4 inh: 18; CHT allo act: inactive; CHT block: inactive; AI-2 QS mod: 9; HIF activator: -1

What do the screens show for `CN(Cc1cccc(F)c1)C(=O)c1ccc(S(=O)(=O)N2CCCCCC2)cc1`?
VLA-4 inh: 6
